Data on 27 compounds can be found in PubChem BioAssay (EPA / NIEHS).

Structures are written as SMILES. “And” between values parts separate entries of the source, which are not always exact repeats. Equal entries are not always repeated. Results filed as inconclusive are left out. The source made the active and inactive calls. The calls were made as follows, unless noted: active = hit-call score of the fitted dose curve at least 0.9, where 1 is the maximum; inconclusive = response in the unintended direction; inactive = score below 0.9.

One may read the AC50 as the midpoint of the concentration-response curve, whichever way the signal moves.

For one assay, the system named is DIO3 (gene 1735). The assay can be described thus: CCTE_GLTED_hDIO3: CCTE's human Deiodinase 3 (DIO3) Inhibition Assay, Great Lakes Toxicology and Ecology Division (GLTED) Lab (AID 2284055).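 As to AC50: potency is for inhibition seen as loss of released iodide signal.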 The essentials: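 Inhibition is read as reduced iodide release, measured spectrophotometrically by the Sandell-Kolthoff cerium/arsenic reaction. Adenovirus-expressed human DIO3 enzyme is exposed to chemical for 3 h, n=3 plates. Iodinated chemicals, nitrite, iron or thiocyanate may interfere.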
As to `CCCCCCCCC=CCCCCCCCC1=NCCN1CCO`, the concentration at half-maximal activity (AC50) was 3.92 µM (active). On the same count and under the same terms, the result for `CCCCCC(C=O)=Cc1ccccc1` reads 16.4 µM (active); that for `CCOc1ccc(N=Nc2ccc(C=Cc3ccc(N=Nc4ccc(OCC)cc4)cc3S(=O)(=O)O)c(S(=O)(=O)O)c2)cc1`, 35.6 µM (active).

Consider `COc1ccc(N=Nc2cc(C)c(N=Nc3ccc(S(=O)(=O)O)cc3)cc2OC)cc1`, for which the AC50 is 100 µM (active). Turning to `CCc1cc(Cc2cc(CC)cc(C(C)(C)C)c2O)c(O)c(C(C)(C)C)c1`, the concentration at half-maximal activity (AC50) was 10.7 µM (active). Turning to `C=C1CC[C@H](O)C/C1=C/C=C1\CCC[C@]2(C)[C@@H]([C@H](C)/C=C/[C@H](C)C(C)C)CC[C@@H]12`, the AC50 was 2.3 µM (active). Turning to `CCCCCCCCCCCCCCN(CCO)CCO`, the AC50 is 7.58 µM (active). On to `CCCCC(CC)COC(=O)c1ccc(O)cc1` (centres undefined), for which the AC50 was 79.1 µM (active).

For the compound `C=C(C)C(=O)OCCOC1CC2CC1C1C=CCC21` (centres undefined), the AC50 is 6.43 µM (active). For the compound `CCCCCCCCCCCCN1CCCCCC1=O`, the concentration at half-maximal activity (AC50) was 89.2 µM (active).

As to `Cc1cc(S(=O)(=O)O)ccc1N=Nc1c(O)ccc2ccccc12`, the outcome was inactive. On to `Oc1ccc2cc(SSc3ccc4cc(O)ccc4c3)ccc2c1`, for which the AC50 was 3.47 µM (active). Take `CCOC(=O)[C@@H](C)Oc1ccc(Oc2nc3ccc(Cl)cc3o2)cc1`: the concentration at half-maximal activity (AC50) is 7.15 µM (active). Consider `O=CCc1ccccc1`, for which the AC50 is 74.8 µM (active). For `CCCCCCCCCCCCCC(=O)OCC(O)CO` (centres undefined), the AC50 was 47.9 µM (active). Take `CC(C)CCCCCCCCCCCCCCC(=O)O`: the AC50 is 19.4 µM (active).

Tested on in another assay: not listed separately
The assay can be described thus: CCTE_Shafer_MEA_dev_LDH: CCTE's Lactate Dehydrogenase Assay for Cytotoxicity in the Neural Network Formation Assay, Shafer Lab (AID 2284068).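 Also: exposure for twelve days from plating with re-dosing on DIV 5 and 9.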 The method in brief: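 Developing rat cortical networks on MEA plates are exposed to compound for 12 days from plating. LDH activity is measured spectrophotometrically, with DMSO as baseline.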
Regarding `Oc1c(Cl)cc(Cl)c(Cl)c1Cc1c(O)c(Cl)cc(Cl)c1Cl`, the AC50 was 1.26 µM (active) and 1.25 µM (active).

Regarding `CN(C)CCOC(C)(c1ccccc1)c1ccccn1` (centres undefined), the call was inactive. As to `COCCc1ccc(OCC(O)CNC(C)C)cc1` (centres undefined), the compound was classed as inactive. On to `COCCOCCOCCO`, for which the compound was called inactive.

Tested on in another assay: not listed separately
The assay can be described thus: CCTE_Shafer_MEA_dev_AB: CCTE's Alamar Blue Assay for Cytotoxicity in the Neural Network Formation Assay, Shafer Lab (AID 2284083).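 Also: resazurin reduction fluorescence as viability of cultured neurons; twelve days of exposure from plating with re-dosing on DIV 5 and 9.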 The essentials:
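Cytotoxicity companion to the developmental MEA: primary rat cortical neurons, 12-day exposure starting day 0, compound refreshed DIV 5 and 9; resazurin fluorescence, fitted against DMSO vehicle.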
(In general: Alamar Blue is a resazurin reagent that responds to reducing activity.)
In the case of `Oc1c(Cl)cc(Cl)c(Cl)c1Cc1c(O)c(Cl)cc(Cl)c1Cl`, the half-maximal activity concentration (AC50) was 8.76 µM (active) and 3.54 µM (active). For `CN(C)CCOC(C)(c1ccccc1)c1ccccn1` (centres undefined), the outcome was inactive. Turning to `CS(=O)(=O)OCCCCOS(C)(=O)=O`, the compound was called inactive. `COCCc1ccc(OCC(O)CNC(C)C)cc1` (centres undefined): the result was inactive. As to `COCCOCCOCCO`, the call was inactive.

Tested on in another assay: not listed separately
Put plainly: CCTE_Shafer_MEA_acute_LDH: CCTE's Lactate Dehydrogenase Assay for Cytotoxicity in the Neural Acute Assay, Shafer Lab (AID 2284086).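 Also: active means LDH release rises above DMSO vehicle level.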 The essentials:
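LDH released during 40 min compound exposure of primary rat cortical cultures, quantified by absorbance at 490 nm in collected medium. Fitting direction positive versus DMSO vehicle.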
Consider `CCCCCCC(CO)CCCC` (centres undefined), for which the compound was called inactive.

As to `Oc1c(Cl)cc(Cl)c(Cl)c1Cc1c(O)c(Cl)cc(Cl)c1Cl`, the call was inactive. Take `CC1(C)CCC[C@]2(C)[C@H]3CCO[C@]3(C)CC[C@@H]12`: the outcome was inactive. As to `O=C(Nc1ccc2c(O)c(N=Nc3ccc(N=Nc4ccc(S(=O)(=O)O)cc4)cc3)c(S(=O)(=O)O)cc2c1)c1ccccc1`, the compound was called inactive. Same read-out and setting: the result for `CN(C)C(=S)SC(=S)N(C)C` reads “inactive”. Take `COCCc1ccc(OCC(O)CNC(C)C)cc1` (centres undefined): the result was inactive. In the case of `C=CC(C)(O)CCC=C(C)C` (centres undefined), the compound was called inactive.

Tested on in a further assay: not listed separately
Put plainly: CCTE_Shafer_MEA_dev_mutual_information_norm: CCTE's Neural Network Formation Assay for Mutual Information Normalization, Shafer Lab (AID 2284091; active = hit-call score of the fitted dose curve at least 0.9, where 1 is the maximum; inactive = score below 0.9;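 as to AC50: mutual information between electrodes summarised as area under curve across four recording days; potency is for a decrease in mutual information relative to DMSO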). The essentials:
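Neurons from rat cortex were seeded at 1.5 x 10^5 cells/well onto PEI-coated MEAs in a laminin drop, then exposed to compound from day 0 for twelve days. Network recordings on four days gave mutual information, summarised by AUC relative to DMSO.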
For the compound `Oc1c(Cl)cc(Cl)c(Cl)c1Cc1c(O)c(Cl)cc(Cl)c1Cl`, the concentration at half-maximal activity (AC50) is 578 nM (active) and 302 nM (active). In the case of `CN(C)CCOC(C)(c1ccccc1)c1ccccn1` (centres undefined), the outcome was inactive. On to `CS(=O)(=O)OCCCCOS(C)(=O)=O`, for which the call was inactive.

As for `FC(F)(F)COCC(F)(F)F`, the outcome was inactive. The same measure, in the same setting: the result for `COCCc1ccc(OCC(O)CNC(C)C)cc1` (centres undefined) reads “inactive”. `COCCOCCOCCO`: the compound was called inactive.

Tested on in a further assay: not listed separately
Put plainly: CCTE_Shafer_MEA_dev_correlation_coefficient_mean: CCTE's Neural Network Formation Assay for Mean Correlation Coefficient, Shafer Lab (AID 2284093; active = hit-call score of the fitted dose curve at least 0.9, where 1 is the maximum; inactive = score below 0.9;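 as to AC50: well mean pairwise spike train correlation integrated as AUC over recording days 5 to 12; potency fitted for loss of correlation relative to DMSO vehicle wells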). The essentials:
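Extracellular firing from rat cortical networks on 48-well MEAs, DMSO-referenced, negative fitting direction. Compound present from plating to DIV12; mean pairwise correlation per well integrated over DIV5–12 recordings by trapezoidal AUC.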
Take `Oc1c(Cl)cc(Cl)c(Cl)c1Cc1c(O)c(Cl)cc(Cl)c1Cl`: the AC50 is 765 nM (active) and 832 nM (active). With `CN(C)CCOC(C)(c1ccccc1)c1ccccn1` (centres undefined), the compound was classed as inactive. On the same count and under the same terms, the result for `CS(=O)(=O)OCCCCOS(C)(=O)=O` reads “inactive”; that for `FC(F)(F)COCC(F)(F)F`, “inactive”. On the same count and under the same terms, the result for `COCCc1ccc(OCC(O)CNC(C)C)cc1` (centres undefined) reads “inactive”; that for `COCCOCCOCCO`, “inactive”.
